Most compounds without a hit are left out; they make up all but 3% or so of the library.
A549 tox-1: kills or reduces viability of A549 cells in Nrf2 counter-screen; actives 0.16% (n = 390,000); AID 504648; Potency, µM (highest dose often 46 µM), inactives show at the highest dose activity change, negative = cytotoxicity, usual class: inhibitors; A549 ARE-Fluc cells, CellTiter-Fluor viability, 18-24 h; further: on the % scale 0 is the no-effect control and ±100 the full control effect
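Cytotoxicity counterscreen: CellTiter-Fluor fluorescence was measured in A549 ARE_Fluc cells after 18-24 h of compound exposure in a concentration series. The subsequent BugLite luminescent read reports ARE-luciferase activity.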
Nrf2 activator: activates Nrf2 signaling; AREc32 ARE-luciferase reporter (MCF7-derived line), luminescence, 24 h; Potency, µM (highest dose often 46.1 µM), for inactives: top-dose activation, most hits filed as activators; actives 0.31% (n = 410,000); AID 624171; further: % of control where 0% means no effect; nearly all actives have a fitted effect of over 65% in size
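Reporter line AREc32 (ARE-Fluc), seeded overnight in OPTI-MEM with 5% FBS; compound pin-transferred, 24 hr at 37 deg C, 5% CO2; luminescent read-out.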
GALK inhibitor: inhibitors of human galactokinase | P51570 | Purified GALK, Kinase-Glo residual ATP luminescence | Potency, µM (highest dose often 57.5 µM), without a hit: top-dose activity change, negative = inhibition, usual class: inhibitors | actives 0.007% (n = 270,000); further: on the % scale 0 is the no-effect control and ±100 the full control effect
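5 nM enzyme, 35 uM ATP, 100 uM galactose, 20 mM HEPES pH8.0, 5 mM MgCl2; 1 h RT; residual ATP by Kinase-Glo Plus luminescence, qHTS format.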
TrxR1 substrate: substrates of rat thioredoxin reductase 1; actives 0.01% (n = 390,000); purified TrxR1 substrate turnover, NADPH consumption readout; O89049; Potency, µM (doses to about 114 µM), for inactives: at the highest dose activity change, negative = substrate turnover; further: on the % scale 0 is the no-effect control and ±100 the full control effect; nearly all actives have a fitted effect of over 50% in size
Target sequence (O89049 whole entry, looked up): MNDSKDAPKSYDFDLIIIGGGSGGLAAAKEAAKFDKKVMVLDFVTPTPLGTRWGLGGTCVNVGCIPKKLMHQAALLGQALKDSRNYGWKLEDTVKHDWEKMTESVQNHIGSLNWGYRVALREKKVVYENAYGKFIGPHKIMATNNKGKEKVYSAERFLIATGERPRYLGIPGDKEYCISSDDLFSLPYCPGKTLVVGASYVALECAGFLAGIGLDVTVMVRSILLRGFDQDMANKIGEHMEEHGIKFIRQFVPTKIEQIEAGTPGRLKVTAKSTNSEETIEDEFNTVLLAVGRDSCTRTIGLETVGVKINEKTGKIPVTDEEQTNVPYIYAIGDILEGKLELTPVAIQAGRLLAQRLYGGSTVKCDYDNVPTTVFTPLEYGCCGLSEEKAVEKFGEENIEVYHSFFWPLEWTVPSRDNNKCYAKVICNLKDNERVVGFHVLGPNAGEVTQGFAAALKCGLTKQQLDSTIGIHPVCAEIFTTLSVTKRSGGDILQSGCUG
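Rat TrxR1, dispensed at 90 nM, was prereduced with 400 uM NADPH (final) for 5 min at ~22 deg C, then incubated with compound 15 min before 400 uM selenite. A first-read NADPH fluorescence drop versus no-compound background flagged substrates.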
Nrf2 block: inhibitors of Nrf2 signaling; A549 ARE-Fluc reporter, luciferase luminescence, 18-24 h; Potency, µM (top dose mostly 46 µM), without a hit: at the top dose activity change, negative = inhibition, usual class: inhibitors; actives 2.1% (n = 360,000); further: on the % scale 0 is the no-effect control and ±100 the full control effect; nearly all actives have a fitted effect of over 60% in size
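Nrf2 activity is the BugLite luminescence, read 15 min after reagent at room temperature, following CellTiter-Fluor cytotoxicity readout (30 min, 37C). Compound titrations were applied for 18-24 h to 5000 A549 ARE_Fluc cells/well in 5% FBS OPTI-MEM.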
TrxR1 inh: rat TrxR1 inhibition. AID 588453. Potency, µM (doses to about 114 µM), inactives show top-dose activity change, negative = inhibition, actives largely listed as inhibitors. recombinant rTrxR1, NADPH fluorescence consumption, selenite substrate. actives 1% (n = 390,000). O89049; further: on the % scale 0 is the no-effect control and ±100 the full control effect; nearly all actives have a fitted effect of over 65% in size
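Rat TrxR1 (90 nM in the dispensed reagent) was pre-reduced with 400 uM NADPH for 5 min at room temperature, then incubated with compound for 15 min. After 400 uM selenite was added, NADPH fluorescence (Ex 340/Em 450 nm) was followed for 8 min.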
FLuc counter 3: firefly luciferase inhibition, Nrf2 hit validation; Potency, µM (highest dose often 57.5 µM), for the others: at the highest dose activity change, negative = inhibition, actives largely listed as inhibitors; shares compounds with Nrf2 block; actives 4% (n = 1,400); purified firefly luciferase, luminescence inhibition; AID 720522; further: on the % scale 0 is the no-effect control and ±100 the full control effect; nearly all actives have a fitted effect of over 65% in size
A549 tox-2: A549 cytotoxicity, Nrf2 inhibitor counterscreen; shares compounds with Nrf2 block; A549 ARE-Fluc cells, cytotoxicity counterscreen; Potency, µM (titrated, usually from 46.1 µM), inactives show top-dose activity change, negative = cytotoxicity, actives largely listed as inhibitors; actives 2% (n = 1,400);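 further: cells exposed to compounds for 18 to 24 hours; on the % scale 0 is the no-effect control and ±100 the full control effect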
Nrf2 ARE inh: Nrf2 inhibition confirmed, A549 ARE-luciferase; shares compounds with Nrf2 block; A549 ARE-firefly luciferase reporter, luminescence; Potency, µM (highest dose often 46.1 µM), without a hit: at the top dose activity change, negative = inhibition, usual class: inhibitors; actives 74% (n = 1,400); AID 720524; further: on the % scale 0 is the no-effect control and ±100 the full control effect; nearly all actives have a fitted effect of over 65% in size
The depositor's hits bear a star; [ ] = remark or other dose. The call rests on the fitted dose curve; in most records, active means well fitted curve in the direction sought with a large enough effect; inconclusive means small, poorly fitted or top-dose-only effect, or another doubt; inactive means no such curve, though single readings can be large; an effect the other way counts as inactive or inconclusive. Potency means the concentration at half of the fitted maximal effect.

CCOC(=O)c1cc(S(=O)(=O)N2CCN(c3cc(C)ccc3C)CC2)[nH]n1 was read as A549 tox-1 13%, Nrf2 activator 0%, TrxR1 substrate 6%[57.1 µM] and TrxR1 inh 25%[57.1 µM].
`O=C1CCCCC1CCc1ccncc1` (configuration not stated) gave A549 tox-1 0%, Nrf2 activator 0%, TrxR1 substrate 10%[57.1 µM], Nrf2 block 18% and TrxR1 inh 16%[57.1 µM].
CC(=O)c1sc(NC(=O)C2(F)C(F)(F)C(F)(F)C(F)(F)C(F)(F)C2(F)F)nc1C was read as A549 tox-1 inconclusive, Nrf2 activator 7%, GALK inhibitor 2%, TrxR1 substrate inconclusive, Nrf2 block 5.8µM*, TrxR1 inh 35µM*, FLuc counter 3 inconclusive, A549 tox-2 inconclusive and Nrf2 ARE inh 6.5µM*.
For Cc1nc2nc(CNC(=O)c3cccc(F)c3)nn2c(C)c1CCC(=O)Nc1ccc(F)cc1 the results were A549 tox-1 0%, Nrf2 activator 1%, TrxR1 substrate 6%, Nrf2 block 2% and TrxR1 inh 12%.
`O=C(Nc1ccc(C(=O)NC2CCCCC2)cc1)c1cccnc1` gave A549 tox-1 3%, Nrf2 activator -1%, GALK inhibitor -1%, TrxR1 substrate 0%[57.1 µM], Nrf2 block inconclusive, TrxR1 inh 15%[57.1 µM], FLuc counter 3 -3%, A549 tox-2 -3% and Nrf2 ARE inh inconclusive.
CC(C)C(=O)N[C@H]1CCC2C3CC=C4C[C@@H](O)CC[C@]4(C)C3CC[C@@]21C (some centres not stated) was read as A549 tox-1 3%, Nrf2 activator 0%, TrxR1 substrate 8%[57.1 µM], Nrf2 block -8% and TrxR1 inh 7%[57.1 µM].
For CCN(c1ccccc1)S(=O)(=O)c1ccc(C(=O)Nc2nnc(CSC)o2)cc1 the results were A549 tox-1 inconclusive, Nrf2 activator 1%, GALK inhibitor 1%, TrxR1 substrate 1%, Nrf2 block 12µM* and TrxR1 inh 21%.
Screening NS(=O)(=O)c1ccc(Cl)c(S(N)(=O)=O)c1 returned A549 tox-1 -3%, Nrf2 activator 0%, TrxR1 substrate 8%, Nrf2 block 6% and TrxR1 inh 14%.
Screening Cc1cc(C(=O)CN2C(=O)c3ccccc3S2(=O)=O)c(C)n1C(C)C returned A549 tox-1 -1%, Nrf2 activator -3%, TrxR1 substrate -5%, Nrf2 block 2.9µM*, TrxR1 inh 2%, FLuc counter 3 6.7µM*, A549 tox-2 7% and Nrf2 ARE inh 8.2µM*.
Cc1ccc(Cn2c(CO)cnc2SCC(=O)NCc2ccccc2Cl)cc1 was read as A549 tox-1 7%, Nrf2 activator 2%, TrxR1 substrate 1%[57.1 µM] and TrxR1 inh 5%[57.1 µM].
Screening CC(C)CC(N)c1cn([C@@H](CCC(=O)O)C(=O)N2CCNCC2)nn1 (some centres not stated) returned A549 tox-1 -13%, Nrf2 activator -1%, GALK inhibitor 3%, TrxR1 substrate 11%[57.1 µM], Nrf2 block 5% and TrxR1 inh 7%[57.1 µM].
Screening O=C(CSc1nc2ccccc2nc1Cc1ccccc1)NCc1ccccc1Cl returned A549 tox-1 8%, Nrf2 activator -1%, TrxR1 substrate 1%[57.1 µM] and TrxR1 inh 8%[57.1 µM].
Screening Cc1nc(-c2ccc(S(=O)(=O)Nc3ccc(C#N)cc3)cc2)co1 returned A549 tox-1 0%, Nrf2 activator 2%, TrxR1 substrate -4%[57.1 µM] and TrxR1 inh 5%[57.1 µM].
For CN(C)c1cc[n+](CC(=O)Nc2ccc(Cl)c([N+](=O)[O-])c2)cc1 the results were A549 tox-1 -3%, Nrf2 activator 0%, GALK inhibitor -1%, TrxR1 substrate -3%, Nrf2 block 4.6µM*, TrxR1 inh 7%, FLuc counter 3 0%, A549 tox-2 -5% and Nrf2 ARE inh 8.2µM*.
For N#Cc1cc(-c2ccccc2)[nH]c1-c1nccc2ccccc12 the results were A549 tox-1 -14%, Nrf2 activator 0%, GALK inhibitor -2%, TrxR1 substrate 1%[2.29 µM], Nrf2 block 9.2µM*, TrxR1 inh 3%[2.29 µM], FLuc counter 3 -12%, A549 tox-2 -4% and Nrf2 ARE inh inconclusive.
`Cc1cc(-n2c(C)cc(C(=O)CSc3ncnc4ccccc34)c2C)no1` gave A549 tox-1 inconclusive, Nrf2 activator 6%, GALK inhibitor 0%, TrxR1 substrate 2%, Nrf2 block 4.6µM*, TrxR1 inh 6%, FLuc counter 3 inconclusive, A549 tox-2 -2% and Nrf2 ARE inh 16µM*.
For CCOc1ccc(S(=O)(=O)Nc2cnc3ccccc3c2)cc1 the results were A549 tox-1 -11%, Nrf2 activator 0%, GALK inhibitor 0%, TrxR1 substrate 5%[57.1 µM], Nrf2 block 4.1µM*, TrxR1 inh 8%[57.1 µM], FLuc counter 3 0%, A549 tox-2 0% and Nrf2 ARE inh 6.5µM*.
Screening O=C(CCNS(=O)(=O)c1ccccc1)N1CCN(c2ccccc2)CC1 returned A549 tox-1 -4%, Nrf2 activator 3%, GALK inhibitor 3%, TrxR1 substrate 8%[57.1 µM], Nrf2 block -4% and TrxR1 inh 8%[57.1 µM].
For Nc1nncn1C(=O)c1ccccc1Cl the results were A549 tox-1 -7%, Nrf2 activator 0%, GALK inhibitor 1%, TrxR1 substrate -2%, Nrf2 block -29% and TrxR1 inh 21%.
CCOc1ccc(C(=O)Nc2ccc3nc(SCC(=O)N(C)c4ccccc4)sc3c2)cc1 was read as A549 tox-1 -9%, Nrf2 activator 0%, TrxR1 substrate 14%, Nrf2 block 5.8µM*, TrxR1 inh 42%, FLuc counter 3 inconclusive, A549 tox-2 -11% and Nrf2 ARE inh 8.2µM*.

Screens: PubChem, National Center for Advancing Translational Sciences (NCATS)
